Assay results published in PubChem BioAssay.
Calls of active or inactive are those of the source. Unless noted, no rule for the calls is given here.

What was measured:
[1] = resazurin metabolic signal in HepG2 cells – cell-based, resazurin fluorescence, 24 h, PK04 Diversity Set, profiling panel (AID 1172); settings: HepG2 viability, higher = more signal
[2] = budding yeast growth changes without added modifier – OD600, strain BY4716, 24 h, basal condition, primary screen (AID 1173); settings: S. cerevisiae BY4716 growth, OD600, 24 h; higher = more signal, called active from +8 up or from −8 down
[3] = viability profiling in MM1S myeloma cells – cell-based, resazurin fluorescence, basal, 24 h, PK04 Diversity Set, profiling panel (AID 1174); settings: higher = more signal, called active from +8 up or from −8 down;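 also: MM1S multiple myeloma cell line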
[4] = biological target: Dihydroorotate dehydrogenase (quinone), mitochondrial (Plasmodium falciparum (isolate 3D7)) (UniProt Q08210); assay: inhibition of P. falciparum DHODH – biochemical, C-terminal His tag, absorbance 600 nm, primary screen (AID 1175); settings: PfDHODH enzyme, DCIP absorbance 600 nm; higher = more signal, called active from +8 up or from −8 down;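 also: recombinant parasite enzyme with a five histidine tag at its C terminus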
[5] = inhibition of PAO1 biofilm formation – strain PAO1, LB-PBS medium, absorbance 600 nm, primary screen (AID 1176); settings: P. aeruginosa PAO1 growth/biofilm, A600, 12 h; higher = more signal
[6] = growth modulation of vineyard yeast isolate – strain RM11-1a, OD600, basal, 24 h, primary screen (AID 1177);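 also: cultures grown under basal conditions with no added stressor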; settings: S. cerevisiae RM11-1a growth, OD600, 24 h; higher = more signal, called active from +8 up or from −8 down
[7] = growth of efflux-deficient E. coli DRC39 – strain DRC39, OD650, 24 h, E. coli filamentation inducers, primary screen (AID 1178);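 also: growth measured as culture turbidity by optical density at 650 nm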; settings: E. coli DRC39 acrAB, higher = more signal, called active from +8 up or from −8 down
[8] = growth of efflux-deficient E. coli DRC39 – strain DRC39, OD650, 48 h, E. coli filamentation inducers, primary screen (AID 1179);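 also: screen aims at cell division blockers that make cells filament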; settings: E. coli DRC39 delta-acrAB growth, higher = more signal, called active from +8 up or from −8 down
[9] = viability profiling in RPMI8226 myeloma cells – cell-based, resazurin fluorescence, basal, 24 h, PK04 Diversity Set, profiling panel (AID 1180); settings: higher = more signal;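 also: RPMI8826 multiple myeloma cell line at 5000 cells per well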
[10] = biological target: E3 ubiquitin-protein ligase XIAP (Homo sapiens) (UniProt P98170); assay: small molecules binding XIAP protein – biophysical, small-molecule microarray, fluorescence 635 nm, primary screen (AID 1181); settings: higher = more signal;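 also: score merges 667 nm emission and signal to noise over triplicate slides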
[11] = system: XIP peptide (Xip251-270) binding; assay: XIP fragment 251-270 binding compounds – biochemical, small-molecule microarray, fluorescence 635/667 nm, 0.1 µg/mL protein, primary screen (AID 1182); settings: fluorescent protein binding, 635 nm, higher = more signal, called active from +8 up or from −8 down
XIP peptide (Xip251-270) = assay: compounds binding XIP fragment 251-270 – biochemical, small-molecule microarray, fluorescence 635/667 nm, 0.5 µg/mL protein, primary screen (AID 1183); settings: fluorescence 635 nm, higher = more signal
[12] = blood-stage malaria parasite viability loss – strain 3D7, DAPI fluorescence, 100 nL, primary screen (AID 1184);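 also: parasites grown inside human red blood cells in medium with human serum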; settings: P. falciparum 3D7 growth, 3 d, higher = more signal
[13] = biological target: Homeobox protein Hox-A13 (Mus musculus) (UniProt Q62424); assay: disruptors of Hoxa13 oligonucleotide interaction – biochemical, fluorescence polarization, labeled oligonucleotide, primary screen (AID 1185); settings: Hoxa13:DNA binding, 15 min, higher = more signal, called active from +8 up or from −8 down
[14] = blockers of DNA damage checkpoint Chk1 activation – imaging, HeLa, hydroxyurea, phospho-Chk1 antibody, percent positive cells, primary screen (AID 1186); settings: hydroxyurea-induced phospho-Chk1 immunofluorescence imaging, higher = more signal
[15] = blockers of DNA damage checkpoint Chk1 activation – imaging, HeLa, hydroxyurea, phospho-Chk1 nuclear intensity, primary screen (AID 1187); settings: hydroxyurea-induced phospho-Chk1 immunofluorescence imaging, higher = more signal

Sequence of E3 ubiquitin-protein ligase XIAP (Homo sapiens) (P98170 whole entry, looked up, the tested form may be a part): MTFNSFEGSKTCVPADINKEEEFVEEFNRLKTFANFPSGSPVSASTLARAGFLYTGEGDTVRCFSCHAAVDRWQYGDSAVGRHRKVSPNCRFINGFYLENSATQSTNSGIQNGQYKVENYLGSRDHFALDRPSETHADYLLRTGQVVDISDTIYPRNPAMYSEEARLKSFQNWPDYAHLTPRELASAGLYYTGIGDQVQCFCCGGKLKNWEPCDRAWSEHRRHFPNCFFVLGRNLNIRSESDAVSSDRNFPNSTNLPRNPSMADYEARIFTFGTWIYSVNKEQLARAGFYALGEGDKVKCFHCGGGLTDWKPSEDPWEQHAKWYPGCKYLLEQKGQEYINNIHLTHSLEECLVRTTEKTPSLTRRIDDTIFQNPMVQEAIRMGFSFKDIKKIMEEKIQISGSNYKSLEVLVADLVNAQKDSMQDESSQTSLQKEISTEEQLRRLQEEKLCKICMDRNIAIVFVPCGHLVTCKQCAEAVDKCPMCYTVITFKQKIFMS
Sequence of Dihydroorotate dehydrogenase (quinone), mitochondrial (Plasmodium falciparum (isolate 3D7)) (Q08210 whole entry, looked up): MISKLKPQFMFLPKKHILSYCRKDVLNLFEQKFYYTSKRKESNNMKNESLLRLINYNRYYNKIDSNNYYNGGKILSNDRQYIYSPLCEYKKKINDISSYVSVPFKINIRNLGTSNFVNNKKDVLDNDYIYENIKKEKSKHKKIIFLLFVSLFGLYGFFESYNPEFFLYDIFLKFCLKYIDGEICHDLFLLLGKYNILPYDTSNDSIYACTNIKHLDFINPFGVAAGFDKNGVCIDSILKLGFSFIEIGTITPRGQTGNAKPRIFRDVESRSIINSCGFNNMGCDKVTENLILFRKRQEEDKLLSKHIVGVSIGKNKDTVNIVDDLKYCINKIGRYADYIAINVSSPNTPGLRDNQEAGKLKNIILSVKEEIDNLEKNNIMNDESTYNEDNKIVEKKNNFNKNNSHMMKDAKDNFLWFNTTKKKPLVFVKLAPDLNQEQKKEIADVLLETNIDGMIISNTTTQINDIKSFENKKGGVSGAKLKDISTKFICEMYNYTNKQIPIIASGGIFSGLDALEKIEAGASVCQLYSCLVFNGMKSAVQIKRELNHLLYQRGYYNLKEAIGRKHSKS
Sequence of Homeobox protein Hox-A13 (Mus musculus) (Q62424 whole entry, looked up): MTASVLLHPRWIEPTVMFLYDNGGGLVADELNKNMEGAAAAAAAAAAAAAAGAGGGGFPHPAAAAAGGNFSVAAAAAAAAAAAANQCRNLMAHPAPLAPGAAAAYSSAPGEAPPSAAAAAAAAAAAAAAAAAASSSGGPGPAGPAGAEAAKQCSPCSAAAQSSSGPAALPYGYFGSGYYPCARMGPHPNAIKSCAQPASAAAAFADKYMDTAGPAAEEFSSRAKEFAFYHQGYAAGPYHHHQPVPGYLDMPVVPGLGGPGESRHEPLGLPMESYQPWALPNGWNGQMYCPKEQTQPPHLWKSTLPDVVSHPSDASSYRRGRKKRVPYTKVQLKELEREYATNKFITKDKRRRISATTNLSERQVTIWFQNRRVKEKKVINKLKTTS

SMILES	z-score [1]	z-score [2]	z-score [3]	composite z-score [4]	z-score [5]	z-score [6]	z-score [7]	z-score [8]	z-score [9]	composite z-score [10]	composite z-score [11]	composite z-score (XIP peptide (Xip251-270))	z-score [12]	z-score [13]	z-score [14]	z-score [15]
COCCOC(=O)N1C(=O)[C@@]2(c3cc(C#CC4=CCCCC4)ccc31)[C@H](c1ccc(OCCO)cc1)N1[C@H](c3ccccc3)[C@H](c3ccccc3)OC(=O)[C@H]1[C@@H]2C(=O)N1CCc2cc(OC)c(OC)cc2C1	-0.248	0.683 (inactive)	-0.607 (inactive)	-0.0879 (inactive)	2.68 (inactive)	4.26 (inactive)	0.118 (inactive)	0.796 (inactive)	0.474	-0.0872	0.411 (inactive)	0.64	-2.06	3.66 (inactive)	-0.0561 (inactive)	-0.0158 (inactive)
NC(=O)NCC#Cc1ccc2c(c1)[C@]1(C(=O)N2)[C@H](C(=O)O)[C@H]2C(=O)O[C@H](c3ccccc3)[C@H](c3ccccc3)N2[C@@H]1c1ccc(O)cc1	0.891	-0.0841 (inactive)	0.587 (inactive)	-1.63 (inactive)	0.393 (inactive)	0.0591 (inactive)	-0.131 (inactive)	-0.0796 (inactive)	0.902	0.0043	0.88 (inactive)	0.275	0.137	-5.06 (inactive)	0.0315 (inactive)	0.118 (inactive)
O=C(O)[C@@]1(CCS(=O)(=O)c2ccccc2)N=C(c2ccc(OCCCO)cc2)O[C@H]1c1ccccc1	0.489	-1.11 (inactive)	0.409 (inactive)	-0.0555 (inactive)	-1.27 (inactive)	-0.357 (inactive)	0.28 (inactive)	-0.275 (inactive)	1.26	0.0952	1.15 (inactive)	0.392	-0.471	-5.76 (inactive)	0.0733 (inactive)	0.0816 (inactive)
C#CCNCc1ccccc1	-0.0158	-1.11 (inactive)	0.642 (inactive)	-0.631 (inactive)	-0.677 (inactive)	-0.389 (inactive)	-0.758 (inactive)	-0.624 (inactive)	0.353	-0.0848	-0.609 (inactive)	0.118	-0.158	-0.0595 (inactive)	0.213 (inactive)	-0.392 (inactive)
CCCC=C(CCC)[C@@H](NC(=O)OCC(C)C)c1ccccc1	-0.624	1.08 (inactive)	-0.863 (inactive)	-4.03 (inactive)	2.77 (inactive)	0.396 (inactive)	-0.526 (inactive)	-1.64 (inactive)	0.0342	-0.0852	-0.0053 (inactive)	0.45	-1.02	2.97 (inactive)	0.714 (inactive)	0.115 (inactive)
